Sampled rows, rich in hits. Any-hit rate of the full collection: about 2.4%.
D2 PAM-1: human D2 receptor positive allosteric modulation; 360,000 tested, 0.23% active; DiscoveRx D2 beta-arrestin cells, luminescence, 90 min; 100% = 57 uM dopamine signal; AID 624464; P14416; potentiation, % (concentration not given with the values); in the data active means potentiation above about 50%; inconclusive means mostly about 30% to 49%
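D2 cells co-treated with compound plus 50 nM dopamine (EC20) for 90 min at 37 deg C to detect potentiation. Beta-arrestin recruitment was read as enzyme-fragment luminescence after 1 h at ambient temperature. Full response was set by 57 uM dopamine.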
D2 ag-1: agonists of human D2 dopamine receptor; activation, % at 2 µM; AID 485358; 340,000 tested, 0.53% active; HEK293 T-REx D2 cells, calcium flux agonist mode;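 active means activation over 3 SD above normal in the single-dose calcium agonist read, cut at about 30% in these data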; further: 0% is about no effect
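Calcium-flux readout, 1 cycle/sec over 180 s following compound pin transfer, in inducible HEK293 Trex D2 cells (force-coupled); dopamine controls included. Positive calcium responses during this window marked compounds as potential agonists.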
D2 PAM-2: positive allosteric modulators of human D2 dopamine receptor; P14416; HEK293 T-REx D2, calcium flux, EC20 dopamine potentiation; potentiation, % at 10 µM; 340,000 tested, 0.34% active; AID 485347;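 active means potentiation over 3 SD above the plate norm, cut at about 30% in these data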; further: 0% is about no effect
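Tetracycline-induced Hek293 Trex D2 cells, force-coupled to calcium, loaded with no-wash calcium dye. Compound added with 180 s kinetic read for agonism, then EC20 dopamine and a further 180 s read for potentiation.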
D2 ag-2: human D2 receptor agonism in beta-arrestin assay; activation, % (concentration not given with the values); 360,000 tested, 0.084% active; DiscoveRx PathHunter D2 beta-arrestin, luminescence, 90 min; 100% = 57 uM dopamine signal; P14416; AID 624465; in the data active means activation above about 40%; inconclusive means between about 15% and that limit
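Agonist mode: compounds alone added to overnight-plated D2 PathHunter cells for 90 min at 37 C, with 57 uM final dopamine (EC100) defining full response. Beta-arrestin recruitment detected by chemiluminescent reagent, read after 1 h at ambient temperature.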
D2 antagonist: antagonists of human D2 dopamine receptor | HEK293 TREx D2 cells, calcium flux, dopamine EC80 | P14416 | 340,000 tested, 2% active | inhibition, % at 10 µM; in the data active means inhibition above about 30%; inactive means below that, where a call was filed; further: 0% is about no effect
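Read-out: kinetic calcium fluorescence (1 cycle/s) in inducible HEK293 T-REx D2 cells after an EC80 dopamine addition that followed 180 s compound preincubation. Loss of the dopamine response indicates antagonism.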
D3 ag: activates human D3 dopamine receptor beta-arrestin recruitment; shares compounds with D2 ag-1; 2,300 tested, 4% active; AID 720506; Potency, µM (titrated, usually from 76.9 µM), for inactives: at the highest dose activation, actives largely listed as activators; DiscoveRx D3 beta-arrestin cells, luminescence, 90 min;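 further: potency means the concentration at half of the fitted maximal effect; 100% = dopamine control response; nearly all actives have a fitted effect of over 70% in size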
Target sequence (P35462 whole entry, looked up): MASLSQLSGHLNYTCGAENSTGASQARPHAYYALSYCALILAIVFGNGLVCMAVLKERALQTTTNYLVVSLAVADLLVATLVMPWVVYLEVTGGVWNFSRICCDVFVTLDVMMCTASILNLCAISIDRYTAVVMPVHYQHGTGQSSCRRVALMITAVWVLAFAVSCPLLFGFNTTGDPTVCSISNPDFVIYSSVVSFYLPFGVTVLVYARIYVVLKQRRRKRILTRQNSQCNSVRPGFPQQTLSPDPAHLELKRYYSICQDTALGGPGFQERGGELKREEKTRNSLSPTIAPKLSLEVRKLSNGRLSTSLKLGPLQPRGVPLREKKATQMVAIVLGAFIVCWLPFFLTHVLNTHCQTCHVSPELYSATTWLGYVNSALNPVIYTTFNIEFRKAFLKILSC
D2 ag-3: activates human D2 dopamine receptor in D3 counterscreen | shares compounds with D2 ag-1 | DiscoveRx PathHunter D2 beta-arrestin, luminescence, 90 min; response scale: percent relative to full dopamine signal | Potency, µM (series often up to 76.9 µM), for inactives: top-dose activation, actives largely listed as activators | 2,300 tested, 5.9% active; further: potency means the concentration at half of the fitted maximal effect; % of control where 0% means no effect; nearly all actives have a fitted effect of over 70% in size
* hit, by the source's call; ? = inconclusive; . = not tested or not shown. Unless noted, the call rests on the fitted dose curve; in most records, active means well fitted activation curve with a large enough effect; inconclusive means small, poorly fitted or top-dose-only effect; inactive means flat fitted curve, though single readings scatter.

SMILES	D2 PAM-1	D2 ag-1	D2 PAM-2	D2 ag-2	D2 antagonist	D3 ag	D2 ag-3
CCCCS(=O)CC(CS(=O)CCCC)OC(=O)c1ccccc1 (stereo not drawn)	-9	0	-6	-3	0	.	.
Oc1ccccc1C=NCCN1CCN(CCN=Cc2ccccc2O)C1c1ccccc1O (stereo not drawn)	4	.	.	1	.	.	.
CCOc1cc(CN2CCN(C(=O)c3ccco3)CC2)ccc1OC	63*	99*	-29	?	74*	-3%	25µM*
Cc1cccc(S(=O)(=O)Nc2ccc(-c3cn4ccccc4n3)cc2)c1	23	0	10	0	1	.	.
CN(Cc1ccccc1)CC(O)COc1ccc(CNCCOc2cccnc2)cc1 (stereo not drawn)	-2	56*	-12	?	83*	1.4µM*	24%
O=C(NCCCN1CCN(c2ccccc2F)CC1)C1CCN(S(=O)(=O)c2cccs2)CC1	18	70*	-18	?	75*	?	10µM*
CCOC(=O)C1CCN(Cc2ccc(OCc3ccccc3)cc2)CC1	0	68*	-19	11	59*	0%	?
CC1CCCCN1C(=O)c1ccc2c(c1)N(Cc1ccc(F)cc1)C(=O)c1ccccc1S2(=O)=O (stereo not drawn)	.	.	-2	.	.	.	.
CC1(C)C2CCC(C2)C1(C)NC(=O)CNCc1cccs1 (stereo not drawn)	5	24	-11	12	28	-7%	27%
COc1ccccc1Cn1cc(C(=O)c2ccc(C)cc2)c(=O)c2cc(C)ccc21	.	-2	-6	.	.	.	.
COc1ccccc1N1CCN(c2cc(C)nc3nc(-c4ccc(Cl)cc4)nn23)CC1	.	.	7	.	.	.	.

High-throughput results (PubChem)
